Results: PubChem BioAssay (Tox21)
Records with an inconclusive call do not appear. A call without a number means that no potency is given here. Some compounds were tested as several samples or in several runs, with calls that do not always agree. Activity calls are given as the source filed them. Calls come from the whole dose curve; as a rule, active = well fitted cell-killing curve with a large enough effect in the repeat runs; inconclusive = weak or mixed curves; inactive = flat fitted curve, though single readings scatter.

Assay: qHTS assay to identify small molecule antagonists of the estrogen receptor beta (ER-beta) signaling pathway - cell viability counter screen (AID 1259382); note: nearly all actives have a fitted effect of over 55% in size
Details: ER-beta-UAS-bla HEK293T viability, CellTiter-Glo luminescence, 16 h; series mostly up to 92.4 µM; activity change, negative = cytotoxicity: at the top concentration
Excerpt: U.S. Tox21 Program National Center for Advancing Translational Sciences [NCATS] NIH Chemical Genomics Center [NCGC] U.S. Environmental Protection Agency [EPA] National Institutes of Environmental Health Sciences [NIEHS] National Toxicology Program [NTP] U.S. Food and Drug Administration [FDA] Tox21 Assay Overview: Estrogen receptor (ER), a nuclear hormone receptor, plays an important role in development, metabolic homeostasis and reproduction. Two subtypes of ER, ER-alpha and ER-beta, have similar expression patterns with some uniqueness in both types. Endocrine disrupting chemicals (EDCs) and their interactions with steroid hormone receptors like ER causes disruption of normal endocrine function. To identify the compounds that inhibit ER signaling, an ER-beta-UAS-bla GripTite cell line (Life Technologies, Madison, WI, USA) containing a beta-lactamase reporter gene under the control of an UAS response element was used to screen Tox21 10K compound library. The cytotoxicity of the Tox21 compound library against the ER-beta-bla cell line was tested in parallel by measuring the cell viability using CellTiter-Glo assay in the same wells.
Tox21 Assay Protocol Summary: ER-beta-UAS-bla HEK293T cells were dispensed at 2,000 cells/4 uL of assay medium containing 2% charcoal stripped FBS per well into black wall/clear-bottom 1536-well plates using a Multidrop Combi (ThermoFisher Scientific, Waltham, MA) dispenser. After the assay plates were incubated at a 37C and 5% CO2 for 6 hr, 23 nL of compounds dissolved in DMSO, positive controls or DMSO only was transferred to the assay plate by a Pintool station (Kalypsys, San Diego, CA), followed by addition of 1 uL (1nM as final concentration) of 17-beta-estradiol (E2) in assay medium using a Flying Reagent Dispenser (FRD, Aurora Discovery, San Diego, CA). The plates were incubated at 37C and 5% CO2 for 16 hr. Then 1 uL of LiveBLAzer B/G FRET substrate was added using a Flying Reagent Dispenser, the plates were incubated at room temperature for 2 hours, and fluorescence intensity was measured by an Envision plate reader (PerkinElmer, Shelton, CT). For cell viability readout that measures cytotoxicity, 4 uL/well of CellTiter-Glo reagent was added into the assay plates using a FRD. After 30 min incubation at room temperature, the luminescence intensity in the plates was measured using a ViewLux (PerkinElmer) plate reader.
Potency is the fitted concentration of half-maximal effect.

SMILES | Potency | activity change, negative = cytotoxicity
O=S(=O)(Oc1ccc(Cl)cc1)c1ccc(Cl)cc1 | inactive | 
C#CCOS(=O)OC1CCCCC1Oc1ccc(C(C)(C)C)cc1 (stereo not given) |  | -20.9% (inactive)
CCCCC(CC)COC(=O)c1ccc(C(=O)OCC(CC)CCCC)c(C(=O)OCC(CC)CCCC)c1 (stereo not given) | inactive | 
NCc1cccnc1 | inactive | 
ClC1C(Cl)C(Cl)C(Cl)C(Cl)C1Cl (stereo not given) | inactive | 
CC(C)Oc1cc(-n2nc(C(C)(C)C)oc2=O)c(Cl)cc1Cl | inactive | 
COP(=S)(OC)Oc1ccc([N+](=O)[O-])cc1 | inactive | 
O=[N+]([O-])c1cccc2ccccc12 | inactive | 
c1nc[nH]n1 | inactive | 
C=CCc1ccc2c(c1)OCO2 | inactive | 
N[C@@H](Cc1ccc(N(CCCl)CCCl)cc1)C(=O)O | inactive | 
O=c1oc2ccccc2c(O)c1C(CC(O)c1ccc(-c2ccc(Br)cc2)cc1)c1ccccc1 (stereo not given) | inactive | 
CNC(=O)N(C)c1nnc(C(C)(C)C)s1 | inactive | 
Oc1ccc(-c2ccccc2)cc1 | inactive | 
O=[N+]([O-])c1ccc(O)c([N+](=O)[O-])c1 | inactive | 
O=Cc1ccco1 | inactive | 
CCOP(=S)(OCC)O/N=C(\C#N)c1ccccc1 | inactive | 
C=CCc1ccc(OC)cc1 | inactive | 
Oc1c(Cl)c(Cl)c(Cl)c(Cl)c1Cl | inactive | 
CCCCN(CC)c1c([N+](=O)[O-])cc(C(F)(F)F)cc1[N+](=O)[O-] | inactive | 

SMILES | Potency | activity change, negative = cytotoxicity
O=C(O)C(F)(F)C(F)(F)C(F)(F)C(F)(F)C(F)(F)C(F)(F)C(F)(F)F |  | -20.1% (inactive)
COC(=O)c1sccc1S(=O)(=O)NC(=O)Nc1nc(C)nc(OC)n1 | inactive | 
CN(C)C(=O)Nc1ccc(Cl)cc1 | inactive | 
Cc1ccc(OP(=O)(Oc2ccc(C)cc2)Oc2ccc(C)cc2)cc1 |  | -4.74% (inactive)
NC(=S)Nc1ccccc1 | 27.8 µM (active) and inactive | 
O=C(CCl)c1ccccc1 | inactive | 
CNC(=O)Oc1cccc2c1OC(C)(C)O2 | inactive | 
N#CCCCl | inactive | 
OCC(O)CO | inactive | 
Nc1ccncc1 | inactive | 
c1ccc(N=Nc2ccccc2)cc1 | inactive | 
CCCCC(CC)COC(=O)Cl (stereo not given) | inactive | 
C=C(C)C(=O)OCC1CO1 (stereo not given) | inactive | 
Cc1c(COC(=O)[C@@H]2[C@H](/C=C(\Cl)C(F)(F)F)C2(C)C)cccc1-c1ccccc1 | inactive | 
c1ccc(P(c2ccccc2)c2ccccc2)cc1 | inactive | 
Brc1ccc(Oc2cc(Br)c(Br)cc2Br)c(Br)c1 | inactive | 
O=C(O)CC[N+](=O)[O-] | inactive | 
Nc1cccnc1 | inactive | 
Cc1ccc2c(c1N)C(=O)c1ccccc1C2=O |  | -18.5% (inactive)
CCCCNC(=O)n1c(NC(=O)OC)nc2ccccc21 |  | 5.7% (inactive)
